The list is not random: actives were taken first. Their share in the collection is about 3.1%.
Nrf2 activator: activators of Nrf2 (ARE) signaling; AREc32 ARE-luciferase reporter (MCF7-derived line), luminescence, 24 h; Potency, µM (titrated, usually from 46.1 µM), actives largely listed as activators; AID 624171; actives 0.31% (n = 410,000); further: nearly all actives have a fitted effect of over 65% in size
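Nrf2 activation is followed as ARE-luciferase induction in the AREc32 line after one day of compound treatment; luminescence is read with Steady-Glo.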
ELG1 DNA repair: inhibitors of ELG1-dependent DNA repair in HEK293T cells; Potency, µM (top dose mostly 46.1 µM), actives largely listed as inhibitors; actives 2.3% (n = 330,000); HEK293T ELG1-luciferase reporter, luminescence, 16 h; DNA damage induced by 5-fluorouridine; further: nearly all actives have a fitted effect of over 55% in size
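Cells (2,000 per well) received 5-fluorouridine plus test compound or DMSO and were incubated 16 hr at 37 °C, 5% CO2. Luciferase activity was read by luminescence 30 min after ONE-Glo addition; signal suppression marked inhibition of damage-induced ELG1 function.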
IL2 activator: IL-2 activation | activation, % (series mostly up to about 46 µM) | IL-2 activation reporter assay, cell-based qHTS; stimulated with anti-CD3/CD4/CD28 beads; in transgenic mouse T cells | actives 0.065% (n = 360,000); in the data active means activation above about 50%; inconclusive means mostly about 30% to 49%
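Using fluorescent plate cytometry, EGFP and DsRed are detected in transgenic mouse T cells stimulated 18 h at 37 degrees C with antibody-coated beads after 60 min compound pretreatment.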
BRCA1 expr act: BRCA1 expression activation. MCF7-BRCA1-FFLuc reporter, luminescence, 48 h; response scale: scaled: vehicle 0%, 10 µM genistein 100%. Potency, µM (doses to about 46.1 µM), actives largely listed as activators. actives 1.1% (n = 380,000); further: nearly all actives have a fitted effect of over 80% in size
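First, MCF7-BRCA1-FFLuc cells (2000/well) attach for 2 h; next, compounds are pin-added and incubated 48 h at 37 °C; finally, luciferase reagent is added and luminescence read after 15 min.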
Hits are given with their value; - = inactive; ? = inconclusive; . = no result given; [ ] = remark or other dose. Unless noted, the call rests on the fitted dose curve; in most records, active means well fitted curve in the direction sought with a large enough effect; inconclusive means small, poorly fitted or top-dose-only effect, or another doubt; inactive means no such curve, though single readings can be large; an effect the other way counts as inactive or inconclusive.

SMILES	Nrf2 activator	ELG1 DNA repair	IL2 activator	BRCA1 expr act
COc1cc(NC(C)CCCN)c2nc(C)ccc2c1Oc1ccc(F)cc1 (centres undefined)	-	.	-	-
O=C(Nc1nc(-c2ccc(Br)cc2)ns1)c1ccccc1F	-	.	.	.
COCCc1nn2c(=O)cc(COC(=O)c3ccc4c(c3)OCO4)nc2s1	-	.	.	.
Cn1c(=O)oc2cc(S(=O)(=O)N3CCCC(C(=O)NC4CCCc5ccccc54)C3)ccc21 (centres undefined)	-	2.91µM	-	-
c1cncc(-c2nc(NCC3CCCO3)c3ccccc3n2)c1 (centres undefined)	-	23.1µM	-	-
COc1ccc(CCNc2oc(COc3ccccc3Cl)nc2C#N)cc1OC	-	23µM	-	-
CCCCNC(=O)CN1C(=O)c2c(c3ccccc3n2C)C1c1ccc(OC)cc1 (centres undefined)	-	.	.	.
COc1ccc(NC(=O)c2oc3ccccc3c2CSC)cc1S(=O)(=O)N1CCOCC1	-	-	-	-
CCOC(=O)c1cc(S(=O)(=O)Nc2cc(C)c(Cl)cc2OC)[nH]n1	-	.	.	-
CC(=O)Nc1c(C)nn(-c2ccccc2)c1N1CCC(C(=O)Nc2ccccc2F)CC1	-	.	.	.
CNc1ccc(/C=C2\C=Cc3ccccc32)cc1Cl	.	.	.	-
O=C(Nc1cccc(Cl)c1)c1cc2c(=O)[nH]c3ccccc3c2s1	-	.	.	.
Cn1cc([N+](=O)[O-])c(C(=O)Nc2nc(-c3ccc(Cl)cc3)cs2)n1	?	2.1µM	-	-
Cc1ccc2[nH]c3c(N4CCN(Cc5ccccc5)CC4)ncnc3c2c1	-	?	-	-
Cc1ccc(NC(=O)CCn2c(=O)c3cccn3c3ccccc32)c(Cl)c1	-	.	.	.
CCSc1ncc(Cl)c(C(=O)N(Cc2ccc(N(C)C)cc2)Cc2ccco2)n1	-	.	.	.
Cc1nc(N2CCN(c3ccccn3)CC2)c2c(C)c(C(=O)Nc3ccccc3F)sc2n1	-	9.2µM	-	-
CCCCCN(CCCCC)c1ccc(/C=C/c2ccnc3ccccc23)cc1	.	.	.	-
CCc1ccc(S(=O)(=O)/N=C2\C=C(NS(=O)(=O)c3ccccc3)C(=O)c3ccccc32)cc1	-	-	-	-
CNC(=S)N/N=C/c1ccc(C(C)C)cc1	-	.	-	5.01µM
N#CCSc1ncnc2ccccc12	?	23µM	-	-
CCn1ccc2cc(S(=O)(=O)N3CCC(C(=O)NCCc4ccccc4Cl)CC3)ccc21	-	.	.	.
CCN(CC)CCNC(=O)c1ccc(NC(=O)c2cc(-c3ccco3)nc3ccccc23)cc1	-	-	-	-
COc1ccc(CCNc2nc(N3CCCCC3)nc(N3CCCCC3)n2)cc1OC	-	21µM	-	-
Cc1cc(C(=O)CSc2nc(N)cc(N)n2)c(C)n1C1CC1	-	-	-	-
SMILES	Nrf2 activator	ELG1 DNA repair	IL2 activator	BRCA1 expr act
CN1CCN(C(=O)CCCN2C(=O)/C(=C/c3ccc(Cl)cc3)SC2=S)CC1	?	18µM	-	-
COc1ccc2c(COC(=O)c3n[nH]c4ccccc34)cc(=O)oc2c1	-	?	-	4.5µM
CCCN1CNc2c(c(=O)[nH]c(=S)n2CCc2cc(OC)cc(OC)c2)C1	.	.	.	-
Cc1cc(NC(=O)CSc2cc(Cl)ccc2Cl)n(-c2ccccc2)n1	-	25.9µM	-	-
CCOC(=O)c1cnc2c(Cl)cc(Cl)cc2c1NCCOCCO	-	18.4µM	-	-
Cn1c(SCc2ccccc2)nc2ccsc2c1=O	12.6µM	?	-	-
Cc1cc(C)cc(OCCn2nnc3ccccc32)c1	-	?	-	11.2µM
O=C(O)c1ccc(S(=O)(=O)/N=C2\C=C(Nc3ccccc3F)C(=O)c3ccccc32)cc1	-	?	-	-
CCn1c(SCC(=O)N2CCOCC2)nc2sc3c(c2c1=O)CCCC3	-	-	-	-
c1ccc(-c2nc(NCc3cccnc3)c3ccccc3n2)cc1	-	?	-	-
Cc1ccccc1NC1=C/C(=N\S(=O)(=O)c2ccc(C(=O)O)cc2)c2ccccc2C1=O	-	12µM	-	-
CC1(C)CC(=O)c2c(O)cc(OCc3ccc(Br)cc3)cc2O1	-	?	-	3.5µM
COc1ccccc1NC(=O)c1cc2c([nH]c1=O)CC(C)(C)CC2=O	-	.	.	.
CC(C)N1C(=O)C(Cc2nc3ccccc3c(=O)n2-c2ccccc2)c2ccccc21 (centres undefined)	-	-	-	-
CCc1ccc(Nc2nc(-c3cc4cccc(OC)c4oc3=O)c(CC)s2)cc1	-	.	.	.
O=C(Nc1nc2ccccc2[nH]1)c1ccc(Cl)cc1	-	?	-	?
Cc1ccc(C(C)C)c(OCC(=O)Nc2ccc(S(=O)(=O)Nc3onc(C)c3C)cc2)c1	-	.	.	.
C=CCn1c(SCC(=O)N2CCc3ccccc3C2)nc2sc(CC)cc2c1=O	-	23µM	-	-
COc1ccc(CCNC(=O)c2ccc(CS(=O)(=O)c3ccc(C)cc3)o2)cc1OC	-	16µM	-	-
COC(=O)c1cccc(S(=O)(=O)N(Cc2ccco2)Cc2cc3cc(OC)c(OC)cc3[nH]c2=O)c1	-	23µM	-	-
COc1ccc(-c2csc(N(C)C(=O)c3cccs3)n2)cc1	-	?	-	10µM
c1coc(CSc2ncnc3c2oc2ccccc23)c1	4.5µM	?	-	-
Cc1cccc(-c2nnc(NC(=O)c3ccco3)s2)c1	-	?	-	?
COc1ccccc1OCc1cc(C(=O)N2CC3C[C@@H]4CC2C[C@H](C3)C4)no1	-	?	-	7.9µM
O=C(CSC1=Nc2ccccc2C2=NC(Cc3ccccc3)C(=O)N12)Nc1ccccc1C(F)(F)F (centres undefined)	-	.	.	.
SMILES	Nrf2 activator	ELG1 DNA repair	IL2 activator	BRCA1 expr act
NNc1nc(Nc2ccccc2)nc(N2CCCCC2)n1	-	-	-	-
Cc1ccc(Cn2nnnc2CN2CCC(NC(=O)c3ccc(Br)cc3)CC2)cc1	-	21µM	-	-
CN(C)S(=O)(=O)N1CCC(Oc2cccc(C(=O)NCCC3=CCCCC3)c2)CC1	-	13µM	-	-
CC(C)C(=O)Nc1cccc(C(=O)Nc2nnc(CC(C)(C)C)s2)c1	-	.	.	.
COC(=O)[C@@]12C[C@@H](CC(=O)NCc3cccc(C(F)(F)F)c3)C(=O)N(CCc3ccc(OC)c(OC)c3)C1=CCC(C)(C)C2	.	.	-	.
COc1ccc(N(C(=O)CCl)C(C(=O)NC2CCCCC2)c2cccnc2)cc1 (centres undefined)	?	21µM	-	-
CCOC(=O)N1CCC(NC(=O)C2CCCN(Cc3nc(-c4cccc(Cl)c4)oc3C)C2)CC1 (centres undefined)	-	9.2µM	-	-
COc1ccc(-c2cc3cccc(OC)c3oc2=O)cc1	-	?	-	-
CN(C)c1ccc(/C=N/NC(=O)CN(c2cccc(Cl)c2)S(C)(=O)=O)cc1Br	-	21µM	-	-
O=C(Nc1ccc(Cl)cc1)Nc1ccc2c(c1)N1CCN=C1S2	-	23µM	-	-

Screening results from PubChem BioAssay.
